Our source for the inhibition values is ChEMBL document CHEMBL1961873, “Compounds: GSK PKIS; Assays: Nanosyn kinase panel” (2012).

Experiment [1] has as its target Mast/stem cell growth factor receptor Kit (Homo sapiens) (UniProt P10721). The note with it: at 1 µM.
The subject of experiment [2] is Mast/stem cell growth factor receptor Kit (Homo sapiens), P10721 [D816V]. Conditions: at 0.1 µM.
Experiment [3] has the same test system. Conditions: at 1 µM.
In experiment [4] the test system is Mast/stem cell growth factor receptor Kit (Homo sapiens), P10721 [T670I]. Conditions: at 0.1 µM.
Experiment [5] has the same test system. The note with it: at 1 µM.
The subject of experiment [6] is Mast/stem cell growth factor receptor Kit (Homo sapiens), P10721 [V560G]. The note with it: at 0.1 µM.
The test system is the same in experiment [7]. The note with it: at 1 µM.
Experiment [8] addresses Tyrosine-protein kinase Lck (Homo sapiens) (UniProt P06239). Conditions: at 0.1 µM.
For experiment [9] the target is unchanged. The note with it: at 1 µM.
The target of experiment [10] is Leukocyte tyrosine kinase receptor (Homo sapiens) (UniProt P29376). Conditions: at 0.1 µM.
The target is the same in experiment [11]. The note with it: at 1 µM.
In experiment [12] the target is Tyrosine-protein kinase Lyn (Homo sapiens) (UniProt P07948). The note with it: at 0.1 µM.
The target is the same in experiment [13]. The note with it: at 1 µM.
Experiment [14] has the same target. Conditions: at 0.1 µM. This is another data set of the same source.
For experiment [15] the target is unchanged. The note with it: at 1 µM. This is another data set of the same source.
In experiment [16] the target is T1, Tyrosine-protein kinase Mer (Homo sapiens) (UniProt Q12866).
T1 sequence (whole entry): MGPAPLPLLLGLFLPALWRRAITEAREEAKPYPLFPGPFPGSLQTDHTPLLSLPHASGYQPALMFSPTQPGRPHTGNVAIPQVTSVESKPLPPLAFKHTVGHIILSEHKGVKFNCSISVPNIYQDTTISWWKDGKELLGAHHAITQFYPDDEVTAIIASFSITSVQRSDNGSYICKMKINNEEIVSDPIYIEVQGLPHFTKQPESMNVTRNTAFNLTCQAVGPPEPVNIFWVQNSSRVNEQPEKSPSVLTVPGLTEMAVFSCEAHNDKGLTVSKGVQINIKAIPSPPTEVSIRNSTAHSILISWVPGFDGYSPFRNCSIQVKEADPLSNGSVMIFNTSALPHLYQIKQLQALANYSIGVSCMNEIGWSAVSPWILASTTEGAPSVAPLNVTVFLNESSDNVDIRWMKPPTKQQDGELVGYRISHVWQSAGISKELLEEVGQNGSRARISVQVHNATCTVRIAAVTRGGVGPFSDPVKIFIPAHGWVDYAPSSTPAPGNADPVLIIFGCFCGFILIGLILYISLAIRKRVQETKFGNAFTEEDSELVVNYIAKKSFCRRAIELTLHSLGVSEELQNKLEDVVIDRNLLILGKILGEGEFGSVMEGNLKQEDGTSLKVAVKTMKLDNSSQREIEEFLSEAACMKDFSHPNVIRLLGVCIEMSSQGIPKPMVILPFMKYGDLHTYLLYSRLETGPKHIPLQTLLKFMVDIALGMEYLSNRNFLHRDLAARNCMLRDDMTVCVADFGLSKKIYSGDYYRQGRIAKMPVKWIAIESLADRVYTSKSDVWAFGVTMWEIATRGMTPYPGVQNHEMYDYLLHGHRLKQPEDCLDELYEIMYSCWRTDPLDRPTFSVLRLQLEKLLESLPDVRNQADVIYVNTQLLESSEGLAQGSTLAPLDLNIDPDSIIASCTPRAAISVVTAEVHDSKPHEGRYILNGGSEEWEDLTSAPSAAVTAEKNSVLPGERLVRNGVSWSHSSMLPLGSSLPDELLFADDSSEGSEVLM
The note with it: at 0.1 µM.

Experiment [17] addresses T1, Tyrosine-protein kinase Mer (Homo sapiens). The note with it: at 1 µM.
In experiment [18] the target is Hepatocyte growth factor receptor (Homo sapiens) (UniProt P08581). The note with it: at 0.1 µM.
For experiment [19] the target is unchanged. Conditions: at 1 µM.
Experiment [20] addresses T2, Muscle, skeletal receptor tyrosine-protein kinase (Homo sapiens) (UniProt O15146).
T2 sequence (whole entry): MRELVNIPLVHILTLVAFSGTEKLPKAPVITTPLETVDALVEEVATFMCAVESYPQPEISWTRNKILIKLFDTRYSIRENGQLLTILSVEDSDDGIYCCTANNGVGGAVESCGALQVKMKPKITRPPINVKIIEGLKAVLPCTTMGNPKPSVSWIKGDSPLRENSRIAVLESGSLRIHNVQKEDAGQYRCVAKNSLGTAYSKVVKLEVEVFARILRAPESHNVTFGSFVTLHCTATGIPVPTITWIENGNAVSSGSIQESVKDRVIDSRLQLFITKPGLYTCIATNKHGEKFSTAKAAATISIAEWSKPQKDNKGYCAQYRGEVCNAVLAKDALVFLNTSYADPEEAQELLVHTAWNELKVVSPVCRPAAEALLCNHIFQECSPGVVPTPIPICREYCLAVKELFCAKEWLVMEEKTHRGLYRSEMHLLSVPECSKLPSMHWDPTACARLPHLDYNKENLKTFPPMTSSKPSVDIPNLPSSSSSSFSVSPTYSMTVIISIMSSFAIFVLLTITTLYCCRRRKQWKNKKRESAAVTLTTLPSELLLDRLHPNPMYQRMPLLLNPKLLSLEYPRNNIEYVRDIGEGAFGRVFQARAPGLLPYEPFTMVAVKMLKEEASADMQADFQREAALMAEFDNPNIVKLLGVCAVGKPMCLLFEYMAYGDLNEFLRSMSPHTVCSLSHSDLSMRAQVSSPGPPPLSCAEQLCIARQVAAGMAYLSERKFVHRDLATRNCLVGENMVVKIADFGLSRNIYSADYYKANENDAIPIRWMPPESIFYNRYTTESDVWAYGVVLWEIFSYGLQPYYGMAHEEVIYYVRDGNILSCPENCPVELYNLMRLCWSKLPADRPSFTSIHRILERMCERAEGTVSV
Conditions: at 0.1 µM.

Chain of Tyrosine-protein kinase Lck (Homo sapiens) (P06239 2-509 limits assumed): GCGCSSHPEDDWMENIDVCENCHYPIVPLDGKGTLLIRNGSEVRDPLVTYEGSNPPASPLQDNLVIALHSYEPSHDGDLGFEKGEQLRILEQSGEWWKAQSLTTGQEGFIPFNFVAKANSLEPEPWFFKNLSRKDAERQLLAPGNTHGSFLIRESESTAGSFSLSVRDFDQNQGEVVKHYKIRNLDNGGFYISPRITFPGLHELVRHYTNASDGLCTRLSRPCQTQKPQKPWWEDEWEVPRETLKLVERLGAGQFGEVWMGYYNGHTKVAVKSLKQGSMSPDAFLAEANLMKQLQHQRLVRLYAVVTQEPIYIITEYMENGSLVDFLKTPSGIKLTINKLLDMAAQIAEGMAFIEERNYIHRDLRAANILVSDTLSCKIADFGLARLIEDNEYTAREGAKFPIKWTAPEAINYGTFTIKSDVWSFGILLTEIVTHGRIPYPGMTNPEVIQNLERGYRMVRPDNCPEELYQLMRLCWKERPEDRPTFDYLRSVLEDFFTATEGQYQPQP
Chain of Leukocyte tyrosine kinase receptor (Homo sapiens) (P29376 whole entry): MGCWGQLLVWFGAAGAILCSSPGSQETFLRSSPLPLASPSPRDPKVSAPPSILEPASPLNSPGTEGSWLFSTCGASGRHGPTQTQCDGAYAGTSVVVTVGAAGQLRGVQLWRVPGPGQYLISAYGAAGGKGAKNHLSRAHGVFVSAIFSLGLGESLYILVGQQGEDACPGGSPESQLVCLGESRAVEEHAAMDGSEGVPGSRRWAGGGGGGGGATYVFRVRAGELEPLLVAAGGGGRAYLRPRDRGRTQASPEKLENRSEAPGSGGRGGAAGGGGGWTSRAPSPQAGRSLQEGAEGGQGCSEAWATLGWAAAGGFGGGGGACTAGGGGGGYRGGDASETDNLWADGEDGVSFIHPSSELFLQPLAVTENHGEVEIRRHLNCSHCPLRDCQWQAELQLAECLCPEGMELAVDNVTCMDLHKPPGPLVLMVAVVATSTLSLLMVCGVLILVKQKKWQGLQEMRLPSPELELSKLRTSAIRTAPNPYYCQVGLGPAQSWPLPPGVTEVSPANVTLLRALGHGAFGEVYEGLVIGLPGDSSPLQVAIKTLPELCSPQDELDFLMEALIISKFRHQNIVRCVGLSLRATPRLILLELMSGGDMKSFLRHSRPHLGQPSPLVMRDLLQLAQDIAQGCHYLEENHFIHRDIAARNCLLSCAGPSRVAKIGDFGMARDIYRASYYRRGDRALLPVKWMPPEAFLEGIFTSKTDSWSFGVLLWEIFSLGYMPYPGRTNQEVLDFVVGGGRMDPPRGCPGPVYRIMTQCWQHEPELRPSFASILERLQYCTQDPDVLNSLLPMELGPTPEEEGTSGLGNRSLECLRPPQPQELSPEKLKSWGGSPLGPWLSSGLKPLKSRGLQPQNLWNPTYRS
Chain of Mast/stem cell growth factor receptor Kit (Homo sapiens), P10721 [T670I] (P10721 whole entry T670I): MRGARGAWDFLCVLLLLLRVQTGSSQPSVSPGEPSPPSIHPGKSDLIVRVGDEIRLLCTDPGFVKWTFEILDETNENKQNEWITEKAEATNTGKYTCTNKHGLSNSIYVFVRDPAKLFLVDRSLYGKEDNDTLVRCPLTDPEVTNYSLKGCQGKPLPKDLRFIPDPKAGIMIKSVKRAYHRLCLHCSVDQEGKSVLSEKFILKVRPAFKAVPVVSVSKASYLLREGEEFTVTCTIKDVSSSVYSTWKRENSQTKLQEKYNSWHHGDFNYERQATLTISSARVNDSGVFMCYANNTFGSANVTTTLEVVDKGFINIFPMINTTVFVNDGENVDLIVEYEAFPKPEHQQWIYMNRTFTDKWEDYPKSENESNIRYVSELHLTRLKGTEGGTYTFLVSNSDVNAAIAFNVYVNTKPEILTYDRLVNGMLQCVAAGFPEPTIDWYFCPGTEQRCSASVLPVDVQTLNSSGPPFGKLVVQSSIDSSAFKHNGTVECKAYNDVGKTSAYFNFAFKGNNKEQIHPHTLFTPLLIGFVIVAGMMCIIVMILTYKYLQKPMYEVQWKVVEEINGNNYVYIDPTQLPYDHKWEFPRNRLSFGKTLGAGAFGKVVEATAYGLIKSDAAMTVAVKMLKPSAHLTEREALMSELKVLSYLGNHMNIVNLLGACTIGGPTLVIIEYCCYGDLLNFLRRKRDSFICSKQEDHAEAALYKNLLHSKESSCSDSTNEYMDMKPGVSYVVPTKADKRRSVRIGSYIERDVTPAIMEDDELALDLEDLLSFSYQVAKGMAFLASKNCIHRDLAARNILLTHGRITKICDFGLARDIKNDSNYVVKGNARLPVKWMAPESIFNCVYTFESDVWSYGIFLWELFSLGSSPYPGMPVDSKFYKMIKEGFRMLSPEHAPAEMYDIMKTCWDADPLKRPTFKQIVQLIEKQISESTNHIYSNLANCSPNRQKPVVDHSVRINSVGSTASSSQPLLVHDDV
Chain of Mast/stem cell growth factor receptor Kit (Homo sapiens), P10721 [V560G] (P10721 whole entry V560G): as the sequence (P10721 whole entry T670I) above, with V560G, I670T counted along it
Chain of Mast/stem cell growth factor receptor Kit (Homo sapiens), P10721 [D816V] (P10721 whole entry D816V): as the sequence (P10721 whole entry T670I) above, with I670T, D816V counted along it
Chain of Tyrosine-protein kinase Lyn (Homo sapiens) (P07948 2-512 limits assumed): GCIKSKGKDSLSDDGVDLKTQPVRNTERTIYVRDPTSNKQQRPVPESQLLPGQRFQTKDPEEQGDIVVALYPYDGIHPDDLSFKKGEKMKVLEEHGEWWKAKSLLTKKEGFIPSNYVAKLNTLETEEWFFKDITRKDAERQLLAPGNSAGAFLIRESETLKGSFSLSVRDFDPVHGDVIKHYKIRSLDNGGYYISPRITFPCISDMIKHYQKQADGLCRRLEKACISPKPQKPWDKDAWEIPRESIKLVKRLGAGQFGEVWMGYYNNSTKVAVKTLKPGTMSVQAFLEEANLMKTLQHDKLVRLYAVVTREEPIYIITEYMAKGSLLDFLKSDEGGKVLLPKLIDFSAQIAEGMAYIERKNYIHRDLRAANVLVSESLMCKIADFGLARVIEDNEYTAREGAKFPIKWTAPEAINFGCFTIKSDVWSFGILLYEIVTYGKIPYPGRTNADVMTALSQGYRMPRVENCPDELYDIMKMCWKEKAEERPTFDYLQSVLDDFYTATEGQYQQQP
Chain of Hepatocyte growth factor receptor (Homo sapiens) (P08581 whole entry): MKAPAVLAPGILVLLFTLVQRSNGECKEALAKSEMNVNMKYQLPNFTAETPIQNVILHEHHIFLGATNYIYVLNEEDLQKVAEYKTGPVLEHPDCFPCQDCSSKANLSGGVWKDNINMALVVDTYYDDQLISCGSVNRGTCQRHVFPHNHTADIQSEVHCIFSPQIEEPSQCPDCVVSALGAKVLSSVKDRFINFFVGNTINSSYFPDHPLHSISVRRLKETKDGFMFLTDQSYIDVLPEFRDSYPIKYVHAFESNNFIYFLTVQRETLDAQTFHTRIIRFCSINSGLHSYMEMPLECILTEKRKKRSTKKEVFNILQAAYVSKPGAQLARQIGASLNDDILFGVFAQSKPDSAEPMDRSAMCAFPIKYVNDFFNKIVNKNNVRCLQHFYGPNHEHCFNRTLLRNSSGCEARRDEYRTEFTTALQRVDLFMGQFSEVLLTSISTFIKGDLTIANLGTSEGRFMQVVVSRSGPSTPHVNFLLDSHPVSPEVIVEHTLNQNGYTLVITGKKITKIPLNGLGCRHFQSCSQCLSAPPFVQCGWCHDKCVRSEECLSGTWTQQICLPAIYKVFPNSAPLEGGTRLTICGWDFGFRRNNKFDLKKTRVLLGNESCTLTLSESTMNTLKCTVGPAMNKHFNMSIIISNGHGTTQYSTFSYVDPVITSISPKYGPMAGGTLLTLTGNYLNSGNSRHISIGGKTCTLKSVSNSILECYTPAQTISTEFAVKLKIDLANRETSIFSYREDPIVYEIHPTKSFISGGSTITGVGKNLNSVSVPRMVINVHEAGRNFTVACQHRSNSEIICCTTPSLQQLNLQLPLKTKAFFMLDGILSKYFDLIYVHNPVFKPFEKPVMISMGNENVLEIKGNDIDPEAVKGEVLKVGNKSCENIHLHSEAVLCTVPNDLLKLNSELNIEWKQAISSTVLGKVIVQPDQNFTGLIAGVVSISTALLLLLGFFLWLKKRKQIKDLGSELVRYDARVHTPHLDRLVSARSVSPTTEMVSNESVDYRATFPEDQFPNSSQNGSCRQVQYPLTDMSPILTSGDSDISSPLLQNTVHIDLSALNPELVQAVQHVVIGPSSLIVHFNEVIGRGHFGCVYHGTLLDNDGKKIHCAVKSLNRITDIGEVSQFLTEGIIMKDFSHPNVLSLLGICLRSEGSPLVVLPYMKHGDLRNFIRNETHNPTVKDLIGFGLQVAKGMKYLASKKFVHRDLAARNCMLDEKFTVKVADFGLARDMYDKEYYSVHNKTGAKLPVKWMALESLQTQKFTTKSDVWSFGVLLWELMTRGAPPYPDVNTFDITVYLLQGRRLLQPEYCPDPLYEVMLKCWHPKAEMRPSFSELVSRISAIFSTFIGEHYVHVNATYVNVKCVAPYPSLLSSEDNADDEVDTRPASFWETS
Chain of Mast/stem cell growth factor receptor Kit (Homo sapiens) (P10721 whole entry): as the sequence (P10721 whole entry T670I) above, with I670T counted along it

As to `COc1cc(C)c(N(C)C(=O)CN(C)C)cc1Nc1nc(Nc2cccc(F)c2C(N)=O)c2cc[nH]c2n1`, the inhibition was -0.73% in experiment [1]; -0.92% in experiment [2]; 0.99% in [3]; -0.51% in [4]; -1.63% in experiment [5]; -1.08% in experiment [6]. Also, the inhibition was -3.38% in experiment [7]; -3.07% in experiment [8]; -1.56% in experiment [9]; 11.7% in [10]; 57.5% in experiment [11]; 0.96% in experiment [12]. Moreover, the inhibition was 2.25% in [13]; -0.16% in experiment [14]; 0.99% in experiment [15]; 1.74% in experiment [16]; 1.94% in [17]; -0.92% in experiment [18]. The inhibition came out at 1.68% in experiment [19] and 1.6% in experiment [20].

As for `C#Cc1cccc(Nc2ncnc3ccc(OCCCCNCCS(C)(=O)=O)cc23)c1`, the inhibition in experiment [1] is 7.12%; in experiment [2] it was 5.01%; in [3], 8.8%; in experiment [4], 1.97%; in experiment [5], 9.5%; in experiment [6], -0.82%. Besides, the inhibition was 4.36% in [7]; 0.24% in experiment [8]; 13.5% in [9]; 5.05% in [10]; 28.5% in [11]; 7.93% in [12]. The inhibition in [13] is 26.9%; in experiment [14] it was 5.05%; in [15], 21.8%; in experiment [16], 2%; in experiment [17], 5.14%; in [18], 3.29%. The inhibition in experiment [19] stood at 8.4%; in experiment [20] it was 1.86%.

Turning to `CCc1nccc2c1nc(-c1nonc1N)n2CC`, the inhibition in [1] was 0.89%; in experiment [2] it was 0.61%; in [3], -2.34%; in [4] it was -0.13%; in experiment [5], -2.18%; in [6], 3.98%. Also, the inhibition is 0.88% in experiment [7]; 0.67% in experiment [8]; 6.3% in experiment [9]; 6.17% in [10]; 6.1% in experiment [11]; 3.82% in experiment [12]. The inhibition in experiment [13] was 6.26%; in experiment [14], 1.19%; in experiment [15], 2.71%; in experiment [16], -0.98%; in [17] it was 0.92%; in [18] it was 2.04%. In addition, the results for the inhibition in experiment [19] and in experiment [20] were 2.39% and 1.31%, respectively.

Consider `COc1cc(Nc2ncc(-c3ccccc3)o2)cc(OC)c1OC`, for which the inhibition in experiment [1] turned out to be 98.7%; in experiment [2] it was 0.53%; in experiment [3], 0.05%; in [4], 69.3%; in [5], 94.8%; in experiment [6], 22.2%. Moreover, the inhibition in experiment [7] came to 80.4%; in experiment [8] it was 2.17%; in [9], 25%; in experiment [10], 0.26%; in experiment [11], 1.47%; in experiment [12], 7.48%. In addition, the inhibition in experiment [13] worked out at 47.8%; in experiment [14], 5.8%; in experiment [15] it was 46.5%; in experiment [16], 3.23%; in experiment [17], 3.53%; in experiment [18] it was 2.19%. Further, the inhibition in experiment [19] worked out at 2.13%; in experiment [20], 1.59%.

As to `N#Cc1ccc(Oc2nccc(-c3c(-c4ccc(F)cc4)ncn3C3CCNCC3)n2)cc1`, the inhibition is 6.19% in [1]; 2.91% in [2]; 2.36% in experiment [3]; 3.26% in [4]; 4.72% in [5]; -0.39% in experiment [6]. The inhibition in [7] was -1.19%; in [8] it was 3.86%; in experiment [9], 6.11%; in experiment [10], 4.74%; in experiment [11], 5.69%; in [12], 5.36%. The inhibition turned out to be 7.26% in experiment [13]; 3.37% in experiment [14]; 4.34% in [15]; 2.29% in experiment [16]; 2.26% in [17]; 3.69% in experiment [18]. The inhibition was found to be 6.49% in [19] and 1.86% in experiment [20].

By inhibition is commonly meant the change of the read-out against control, counted positive when it falls.
